Experiment [1] is described as follows: A CellTox Green Cytotoxicity Assay to monitor cytotoxicity in HepG2 cells - 0 hour (AID 1224882). Further: nearly all actives have a fitted effect of over 35% in size. In a few lines: (§1)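 Measurements at 0, 8, 16, 24, 32 and 40 h of treatment captured CellTox Green fluorescence in HepG2 cells that had been co-plated with reagent and preincubated 5 h at 37 C/5% CO2.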
Experiment [2] in a line: A CellTox Green Cytotoxicity Assay to monitor cytotoxicity in HepG2 cells - 32 hour (AID 1224883). Further: nearly all actives have a fitted effect of over 50% in size. A digest of the protocol: as §1
Experiment [3] can be described thus: A CellTox Green Cytotoxicity Assay to monitor cytotoxicity in HEK293 cells - 8 hour (AID 1224884). Further: nearly all actives have a fitted effect of over 35% in size. In a few lines:
(§2)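 Tox21 screen in HEK293: membrane-impermeant cyanine dye fluoresces on binding dead-cell DNA; compound pinned 5 h post-seeding, plates held at 37 C, signal read repeatedly through 40 h.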

Experiment [4] can be described thus: qHTS RealTime-Glo MT Cell Viability Assay in HEK293 cells - 24 hour (AID 1224886). Further: top concentration of the series differs between compounds; nearly all actives have a fitted effect of over 50% in size. A digest of the protocol:
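Luminescence generated by NanoLuc from substrate produced by living HEK293 cells served as the viability signal. Each value reflects the reading at its stated time point during continuous 40 h compound exposure at 37 C.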
In general terms: Quantitative high-throughput screening tests each substance at several concentrations.

Experiment [5] in a line: qHTS RealTime-Glo MT Cell Viability Assay in HEK293 cells - 8 hour (AID 1224887). Further: top concentration of the series differs between compounds; nearly all actives have a fitted effect of over 50% in size. In a few lines: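 HEK293 + NanoLuc + prosubstrate, 600 cells/well; 5 h, 37 C/5% CO2; compound 23 nL in DMSO by pintool; 37 C; luminescence read at 0, 8, 16, 24, 32 and 40 h time points.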
The nature of experiment [6]: A CellTox Green Cytotoxicity Assay to monitor cytotoxicity in HEK293 cells - 16 hour (AID 1224888). Further: nearly all actives have a fitted effect of over 35% in size. A digest of the protocol: as §2
Experiment [7] is described as follows: qHTS RealTime-Glo MT Cell Viability Assay in HepG2 cells - 0 hour (AID 1224889). Further: nearly all actives have a fitted effect of over 50% in size. In a few lines: (§3)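 Tox21 10K library screened in qHTS format on HepG2 cells carrying RealTime-Glo reagents. Compounds were added after a 5 h preincubation, and the luminescent signal from continuous culture was measured repeatedly during 40 h treatment.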
A short description of experiment [8]: A CellTox Green Cytotoxicity Assay to monitor cytotoxicity in HepG2 cells - 8 hour (AID 1224890). Further: nearly all actives have a fitted effect of over 45% in size. In a few lines:
as §1

Experiment [9] in a line: qHTS assay to identify small molecule antagonists of the estrogen receptor alpha (ER-alpha) signaling pathway using the BG1 cell line in the presence of 0.1 nM 17-beta-estradiol - cell viability counter screen (AID 1259241). Further: nearly all actives have a fitted effect of over 40% in size. In a few lines:
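VM7Luc4E2, 4,000 cells/well, phenol red-free medium + 10% charcoal-stripped FBS; 24 hr plating; cpd + 0.1 nM E2 final, 22 hr 37C/5% CO2; CellTiter-Fluor 30 min, fluorescence.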

Experiment [10] is described as follows: qHTS assay to identify small molecule antagonists of the androgen receptor (AR) signaling pathway using the MDA cell line in the presence of 0.5 nM R1881 - cell viability counter screen (AID 1259242). Further: nearly all actives have a fitted effect of over 45% in size. A digest of the protocol:
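Concentration-response screen of compounds for toxicity in MDA-kb2 reporter cells: 16 hr at 37C with 0.5 nM R1881, endpoint live-cell protease fluorescence measured in the reporter wells.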

Experiment [11] deals with Estrogen receptor (Homo sapiens) (UniProt P03372). The experiment is described as follows: qHTS assay to identify small molecule antagonists of the estrogen receptor alpha (ER-alpha) signaling pathway using the BG1 cell line in the presence of 0.1 nM 17-beta-estradiol (AID 1259244). Further: nearly all actives have a fitted effect of over 50% in size. A digest of the protocol: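 Compounds were tested against 0.1 nM (final) 17beta-estradiol in VM7Luc4E2 cells, which express full-length ER-alpha and an ERE-luciferase reporter; luminescence was recorded following 22 h exposure.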
Chain of Estrogen receptor (Homo sapiens) (P03372 whole entry, looked up): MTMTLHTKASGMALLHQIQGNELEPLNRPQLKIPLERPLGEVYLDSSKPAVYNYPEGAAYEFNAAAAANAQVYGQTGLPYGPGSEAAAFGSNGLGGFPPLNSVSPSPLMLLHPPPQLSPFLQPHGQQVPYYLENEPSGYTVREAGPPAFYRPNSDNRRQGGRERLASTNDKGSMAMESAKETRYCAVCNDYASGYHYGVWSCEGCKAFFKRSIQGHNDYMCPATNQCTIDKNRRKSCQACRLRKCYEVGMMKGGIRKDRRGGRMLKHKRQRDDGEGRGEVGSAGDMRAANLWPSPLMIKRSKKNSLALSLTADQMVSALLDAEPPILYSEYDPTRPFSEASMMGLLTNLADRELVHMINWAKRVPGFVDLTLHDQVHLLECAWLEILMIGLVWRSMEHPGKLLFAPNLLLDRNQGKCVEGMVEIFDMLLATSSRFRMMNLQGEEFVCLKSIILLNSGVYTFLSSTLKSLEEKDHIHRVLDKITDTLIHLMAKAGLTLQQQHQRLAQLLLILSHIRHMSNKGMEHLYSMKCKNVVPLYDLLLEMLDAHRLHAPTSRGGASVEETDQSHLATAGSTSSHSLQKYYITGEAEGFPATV

Experiment [12] in a line: qHTS assay to identify small molecule phospholipidosis (PLD) inducers (AID 1259344; active means well fitted curve in the direction sought with a large enough effect; an effect the other way counts as inactive or inconclusive). In a few lines:
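Read-out is LipidTOX Red fluorescence (ex 595/em 615) imaged in HepG2 cells after 24 h compound exposure at 37 C, with Hoechst nuclear counterstain (ex 352/em 461) allowing per-cell normalisation.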

The nature of experiment [13]: qHTS assay to identify small molecule HDAC inhibitors (AID 1259364).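 Further: wild-type HCT-116 cells with endogenous class I/II HDAC activity; top concentration of the series differs between compounds; nearly all actives have a fitted effect of over 45% in size.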 In a few lines: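 Screening used wild-type human colon HCT-116 cells incubated overnight, dosed with compounds for 2 hours, and assayed with a homogeneous luminogenic HDAC I/II reagent for 30 minutes at room temperature.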
Experiment [14] is described as follows: qHTS assay to identify small molecule HDAC inhibitors - cell viability counter screen (AID 1259365). A digest of the protocol:
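Luminescence from CellTiter-Glo, developed 30min at room temperature, reports viability of wild-type HCT-116 cells treated 2hr with compounds at 37 C and 5% CO2 after overnight plating.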

Experiment [15] in a line: qHTS assay to identify small molecule agonists of the sonic hedgehog signaling (Shh) pathway - cell viability counter screen (AID 1259366). Further: nearly all actives have a fitted effect of over 50% in size. A digest of the protocol: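 Cytotoxicity counter screen run in the same wells as the Shh reporter assay. NIH/3T3 cells carrying a Gli1 response element–driven luciferase were treated with DMSO-dissolved compounds for 24hr, and live-cell protease activity was measured with CellTiter-Fluor.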

A short description of experiment [16]: qHTS assay to identify small molecule antagonists of the sonic hedgehog signaling (Shh) pathway - cell viability counter screen (AID 1259367). Further: nearly all actives have a fitted effect of over 55% in size. A digest of the protocol: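 Fluorescence read-out (CellTiter-Fluor, 1 hr at 37C) taken after 23 hr compound treatment of 3T3 Gli1-Luc cells stimulated with conditioned medium. Cells were seeded at 2,000 per well and pre-incubated 4 hr.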

The nature of experiment [17]: qHTS assay to identify small molecule agonists of the sonic hedgehog signaling (Shh) pathway (AID 1259368; calls by dose curve;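 further: NIH/3T3-derived 3T3Gli1-Luc cells carrying a stable Gli1-driven firefly luciferase reporter; series mostly up to about 92 µM; nearly all actives have a fitted effect of over 15% in size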). In a few lines: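 Hedgehog pathway agonism scored by increased firefly luciferase luminescence in 3T3Gli1-Luc cells treated 24 hr at 37 C; detection used a 30 min room-temperature reagent incubation.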
Experiment [18] in a line: qHTS assay to identify small molecule antagonists of the sonic hedgehog signaling (Shh) pathway (AID 1259369; calls by dose curve; further: nearly all actives have a fitted effect of over 45% in size). In a few lines: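 NIH/3T3 stable Gli1-Luc clone, 2,000 cells/well, 4hr settle; cpd + conditioned medium 24hr; Luc reagent 30min RT; luminescence.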
Experiment [19] can be described thus: qHTS RealTime-Glo MT Cell Viability Assay in HepG2 cells - 16 hour (AID 1224885). Further: nearly all actives have a fitted effect of over 50% in size. A digest of the protocol:
as §3

Experiment [20] has as its target Androgen receptor (Homo sapiens) (UniProt P10275). Kind of experiment: qHTS assay to identify small molecule antagonists of the androgen receptor (AR) signaling pathway using the MDA cell line in the presence of 0.5 nM R1881 (AID 1259243). Further: nearly all actives have a fitted effect of over 50% in size. Further: potency means the concentration at half of the fitted maximal effect. A digest of the protocol: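 With R1881 held at 0.5 nM (final), compound effects on MMTV-luciferase expression in MDA-kb2 cells were scored by luminescence after a 16 hr, 37C incubation.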

These results are taken from PubChem BioAssay (Tox21).

Unmarked numbers belong to inactive results. Results filed as inconclusive are left out. Activity calls are given as the source filed them. Unless noted, the call rests on the fitted dose curve; in most records, active means well fitted curve in the direction sought with a large enough effect in the repeat runs; inconclusive means weak or mixed curves; inactive means no such curve, though single readings can be large; an effect the other way counts as inactive or inconclusive.

Chain of Androgen receptor (Homo sapiens) (P10275 whole entry, looked up): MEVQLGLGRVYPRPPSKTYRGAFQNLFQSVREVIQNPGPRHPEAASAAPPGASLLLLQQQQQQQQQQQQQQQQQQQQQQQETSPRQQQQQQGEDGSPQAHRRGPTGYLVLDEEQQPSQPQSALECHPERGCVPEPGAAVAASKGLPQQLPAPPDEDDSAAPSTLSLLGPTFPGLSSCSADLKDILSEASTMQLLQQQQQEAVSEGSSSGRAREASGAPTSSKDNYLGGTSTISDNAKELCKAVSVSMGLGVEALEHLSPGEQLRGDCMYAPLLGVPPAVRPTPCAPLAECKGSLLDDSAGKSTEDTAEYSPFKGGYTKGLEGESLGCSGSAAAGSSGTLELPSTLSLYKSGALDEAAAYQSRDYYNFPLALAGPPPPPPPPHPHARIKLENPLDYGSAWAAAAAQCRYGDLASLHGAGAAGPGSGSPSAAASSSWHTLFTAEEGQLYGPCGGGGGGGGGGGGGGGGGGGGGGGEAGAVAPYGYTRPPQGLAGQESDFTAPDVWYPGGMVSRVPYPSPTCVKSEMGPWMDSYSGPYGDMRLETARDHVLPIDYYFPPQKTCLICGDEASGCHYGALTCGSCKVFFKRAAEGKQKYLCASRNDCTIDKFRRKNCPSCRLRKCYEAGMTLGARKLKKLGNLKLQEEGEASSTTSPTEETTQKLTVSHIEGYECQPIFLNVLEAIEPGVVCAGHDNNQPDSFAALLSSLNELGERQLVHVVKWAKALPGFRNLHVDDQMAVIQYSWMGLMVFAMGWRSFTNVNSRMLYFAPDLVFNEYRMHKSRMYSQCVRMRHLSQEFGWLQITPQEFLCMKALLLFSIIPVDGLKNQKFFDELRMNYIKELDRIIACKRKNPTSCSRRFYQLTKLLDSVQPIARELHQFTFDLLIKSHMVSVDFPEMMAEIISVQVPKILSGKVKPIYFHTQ

On to `CC(=O)Oc1cccc(C)c1`, for which the Potency result in experiment [1], in experiment [2], in [4], in [5], in [7] and in experiment [13] was “inactive” in each case. Also, the Potency entry in [15], in experiment [16] and in experiment [18] was “inactive” in each case. For the same compound, the compound was classed as inactive in [3], in experiment [6], in experiment [8], in [9], in experiment [10] and in experiment [11]. Further, the result in [12], in experiment [14] and in experiment [17] was inactive.
On to `O=C(c1ccccc1)C1(O)CCCCC1`, for which the Potency result in experiment [1], in experiment [2], in [4], in experiment [5], in [7] and in experiment [13] was “inactive” each time. The Potency result in experiment [15], in [16] and in experiment [18] was “inactive” each time. The compound was classed as inactive in experiment [19], in experiment [6], in experiment [8], in [9], in experiment [10] and in [14]. Besides, in [17], the compound was called inactive.
Take `CN(C)CCCCCCN(C)C`: the Potency result in [1], in experiment [2], in experiment [4], in [5], in experiment [7] and in experiment [13] was “inactive” in each case. Moreover, the Potency entry in [15], in experiment [16] and in [18] was “inactive” each time. In addition, the compound was called inactive in experiment [3], in experiment [6], in [8], in experiment [14] and in experiment [17].
`O=C(c1ccccc1O)c1ccccc1O`: the Potency entry in experiment [1], in experiment [2], in experiment [5], in [13] and in experiment [15] was “inactive” in each case. Besides, the call in experiment [3], in experiment [19], in [6], in experiment [8], in experiment [9] and in experiment [10] was inactive. In addition, the result in experiment [11], in [14] and in experiment [17] was inactive. Besides, the Potency in [20] is 24.1 µM (active).
Regarding `CC1CCC(CO)CC1` (stereo unspecified), the Potency entry in [1], in [2], in experiment [4], in experiment [5], in [7] and in [20] was “inactive” throughout. The Potency result in [13], in experiment [15], in experiment [16] and in experiment [18] was “inactive” each time. For the same compound, the compound was classed as inactive in experiment [19], in experiment [6], in experiment [8], in experiment [9], in experiment [10] and in experiment [14]. The outcome in [17] was inactive.
In the case of `C1CCC2(CCCCO2)OC1`, the Potency entry in experiment [1], in [2], in [4], in [5], in experiment [7] and in experiment [13] was “inactive” throughout. For the same compound, the Potency entry in experiment [15] and in experiment [18] was “inactive” in each case. The compound was classed as inactive in experiment [3], in experiment [6], in experiment [8], in experiment [9], in [10] and in experiment [11]. Also, the compound was classed as inactive in [14].
Regarding `CC(=O)c1cnccn1`, the Potency result in [1], in [2], in experiment [4], in experiment [5], in [7] and in experiment [13] was “inactive” in each case. The Potency entry in experiment [15], in experiment [16] and in experiment [18] was “inactive” in each case. Also, the compound was called inactive in [3], in [9], in experiment [10] and in experiment [14].
For the compound `Nc1ccn([C@@H]2O[C@H](CO)[C@@H](O)C2O)c(=O)n1` (stereo partly specified), the Potency result in [1], in [2], in experiment [4], in [5], in experiment [7] and in [13] was “inactive” in each case. For the same compound, the Potency result in experiment [15] and in [18] was “inactive” throughout. In addition, the outcome in [19], in experiment [6], in [8], in experiment [10], in experiment [12] and in experiment [14] was inactive. Moreover, in [17], the compound was called inactive.
As to `Cc1ccc(C(=O)Nc2ccc(S(=O)(=O)O)c3cc(S(=O)(=O)O)cc(S(=O)(=O)O)c23)cc1NC(=O)c1cccc(NC(=O)Nc2cccc(C(=O)Nc3cc(C(=O)Nc4ccc(S(=O)(=O)O)c5cc(S(=O)(=O)O)cc(S(=O)(=O)O)c45)ccc3C)c2)c1`, the Potency result in [2], in [4], in experiment [5], in experiment [7], in experiment [13] and in experiment [15] was “inactive” throughout. For the same compound, the Potency result in experiment [16] and in experiment [18] was “inactive” each time. The compound was called inactive in experiment [3], in [19], in [6], in experiment [8], in experiment [9] and in experiment [10]. For the same compound, the outcome in [11], in experiment [12], in experiment [14] and in experiment [17] was inactive.
